Reference: PubChem BioAssay (Tox21)
A number with no mark means an inactive call. Inconclusive results are not listed. Where a call stands in place of a potency, no number is given. The source made the active and inactive calls. Unless noted, calls come from the whole dose curve.

Key:
[1] = Nuclear factor erythroid 2-related factor 2/antioxidant responsive element (Nrf2/ARE) small molecule agonists: qHTS cell viability counter screen in human keratinocytes (AID 1919968; active = well fitted curve in the direction sought with a large enough effect in the repeat runs; an effect the other way counts as inactive or inconclusive; note: nearly all actives have a fitted effect of over 55% in size)
How it was run: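 In human HaCaT keratinocytes stably expressing an ARE-driven luciferase, compound exposure lasted 23 h at 37 C under 5% CO2. Viable cells are quantified with a protease-based fluorogenic reagent (CellTiter-Fluor) read 1 h after addition.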

[2] = Nuclear factor erythroid 2-related factor 2/antioxidant responsive element (Nrf2/ARE) small molecule agonists: luciferase reporter gene qHTS assay in human keratinocytes (AID 1919969); note: nearly all actives have a fitted effect of over 35% in size
[3] = target: Gonadotropin-releasing hormone receptor (Homo sapiens) (UniProt P30968); experiment: Human gonadotropin-releasing hormone receptor (GnRHR) small molecule agonists, calcium flux assay in GnRHR-HEK293 cells (AID 1920063); note: nearly all actives have a fitted effect of over 35% in size
Gonadotropin-releasing hormone receptor (Homo sapiens), sequence (P30968 whole entry, looked up): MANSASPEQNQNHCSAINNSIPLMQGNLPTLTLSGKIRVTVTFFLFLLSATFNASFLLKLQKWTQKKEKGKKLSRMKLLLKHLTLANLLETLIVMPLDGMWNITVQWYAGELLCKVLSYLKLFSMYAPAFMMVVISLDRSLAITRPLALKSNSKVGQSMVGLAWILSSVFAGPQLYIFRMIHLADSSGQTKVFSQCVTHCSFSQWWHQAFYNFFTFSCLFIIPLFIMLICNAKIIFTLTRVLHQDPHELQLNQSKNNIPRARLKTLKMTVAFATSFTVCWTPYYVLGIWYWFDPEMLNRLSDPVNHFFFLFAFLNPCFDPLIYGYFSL
How it was run: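 Intracellular calcium rise is the read-out: engineered human GnRHR HEK293 cells, dye-loaded, are exposed to DMSO-dissolved compounds and fluorescence at Ex/Em 480/540 is tracked for 3 min.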

[4] = target: KiSS-1 receptor (Homo sapiens) (UniProt Q969F8); experiment: Human kisspeptin (KISS1R) small molecule agonists, calcium flux assay in KISS1R-HEK293 cells (AID 1920064; active = well fitted curve in the direction sought with a large enough effect in the repeat runs; an effect the other way counts as inactive or inconclusive)
KiSS-1 receptor (Homo sapiens), sequence (Q969F8 whole entry, looked up): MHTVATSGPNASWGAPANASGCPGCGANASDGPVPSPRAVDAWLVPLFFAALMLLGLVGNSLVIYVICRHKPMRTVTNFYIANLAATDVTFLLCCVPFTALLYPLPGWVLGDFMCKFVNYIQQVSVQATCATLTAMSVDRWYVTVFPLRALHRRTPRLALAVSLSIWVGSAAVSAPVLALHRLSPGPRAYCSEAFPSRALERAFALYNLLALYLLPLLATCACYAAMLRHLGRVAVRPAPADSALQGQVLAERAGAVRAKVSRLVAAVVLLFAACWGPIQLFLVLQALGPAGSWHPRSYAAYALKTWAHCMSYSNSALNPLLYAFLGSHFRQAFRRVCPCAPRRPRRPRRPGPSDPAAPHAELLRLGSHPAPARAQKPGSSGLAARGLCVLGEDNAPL
How it was run: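 Concentration-response testing used 15 concentrations in triplicate on human KISS1R-expressing HEK293 cells. Calcium-dependent fluorescence (Ex/Em 480/540) was followed kinetically for 3 min after compound transfer.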

[5] = G protein-coupled receptor (GPCR) small molecule agonists, calcium flux assay: HEK293 wild type cell line counter screen (AID 1920065)
How it was run: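 Fluorescence intensity signals activation. After overnight (18 h) culture and a 1 h calcium dye load at 37 C, compounds are added by pin tool and the plate read at 480/540 nm for 3 min in 1 s steps.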

[6] = p53 small molecule agonists, cell-based qHTS assay with human liver microsomes (AID 1963577)
How it was run: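 Compounds act here after metabolic activation: human liver microsomes and NADPH, both at 0.5 mg/mL final, were co-added to p53RE-bla cells. Incubation ran 16 h at 37 C, followed by LiveBLAzer detection.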

[7] = p53 small molecule agonists, cell-based qHTS assay with rat liver microsomes: qHTS cell viability counter screen (AID 1963580); note: nearly all actives have a fitted effect of over 45% in size
How it was run: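 Luminescent ATP readout (CellTiter-Glo, 30 min at room temperature) reports viability of p53RE-bla HCT-116 cells after 16 h at 37 C with test compounds under metabolic activation by rat liver microsomes and NADPH at 0.5 mg/mL final each.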

[8] = target: 5-hydroxytryptamine receptor 2A (Homo sapiens) (UniProt P28223); experiment: 5-hydroxytryptamine receptor 2A (HTR2A) small molecule agonists, cell-based qHTS assay (AID 1963587); note: nearly all actives have a fitted effect of over 30% in size
5-hydroxytryptamine receptor 2A (Homo sapiens), sequence (P28223 whole entry, looked up): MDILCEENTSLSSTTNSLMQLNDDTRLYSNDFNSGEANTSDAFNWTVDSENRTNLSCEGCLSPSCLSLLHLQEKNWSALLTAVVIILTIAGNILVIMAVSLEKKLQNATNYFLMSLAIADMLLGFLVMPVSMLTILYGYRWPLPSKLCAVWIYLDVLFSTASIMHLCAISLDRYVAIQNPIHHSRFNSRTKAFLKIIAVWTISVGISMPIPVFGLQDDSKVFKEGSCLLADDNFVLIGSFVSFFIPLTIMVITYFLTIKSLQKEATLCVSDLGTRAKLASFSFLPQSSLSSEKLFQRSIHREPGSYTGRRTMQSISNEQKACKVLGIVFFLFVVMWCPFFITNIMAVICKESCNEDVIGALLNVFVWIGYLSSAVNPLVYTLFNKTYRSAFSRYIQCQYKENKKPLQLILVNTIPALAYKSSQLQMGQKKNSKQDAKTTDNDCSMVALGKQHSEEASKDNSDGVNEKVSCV
How it was run: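 HTR2A-CHO cells, plated 18 h at 37 C/5% CO2, dye-loaded 1 h at 37 C; compounds in DMSO added by pin tool (agonist mode). Intracellular calcium flux read as kinetic fluorescence on FDSS over 2 min at 1 s intervals.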

[9] = target: Muscarinic acetylcholine receptor M1 (Homo sapiens) (UniProt P11229); experiment: Cholinergic receptor muscarinic 1 (CHRM1) small molecule antagonists, cell-based qHTS assay (AID 1963588); note: nearly all actives have a fitted effect of over 40% in size; note: potency is the fitted concentration of half-maximal effect
Muscarinic acetylcholine receptor M1 (Homo sapiens), sequence (P11229 whole entry, looked up): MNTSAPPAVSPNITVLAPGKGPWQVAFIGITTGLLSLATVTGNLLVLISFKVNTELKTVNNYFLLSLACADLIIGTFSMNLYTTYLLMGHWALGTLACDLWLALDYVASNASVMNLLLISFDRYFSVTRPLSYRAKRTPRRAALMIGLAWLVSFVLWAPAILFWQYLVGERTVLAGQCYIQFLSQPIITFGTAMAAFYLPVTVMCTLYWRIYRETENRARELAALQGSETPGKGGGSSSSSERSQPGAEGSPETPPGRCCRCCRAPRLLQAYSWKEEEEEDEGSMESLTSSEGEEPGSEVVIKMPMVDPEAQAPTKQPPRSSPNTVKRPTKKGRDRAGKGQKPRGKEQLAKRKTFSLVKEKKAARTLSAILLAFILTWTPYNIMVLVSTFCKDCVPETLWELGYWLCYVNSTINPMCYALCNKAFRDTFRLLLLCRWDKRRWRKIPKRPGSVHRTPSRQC
How it was run: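 Compounds were tested at 15 concentrations in three independent runs. Dye-loaded CHRM1-CHO cells were exposed 5 min at room temperature before stimulation by acetylcholine added at 50nM. Intracellular calcium was read kinetically on FDSS for 3 min.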

[10] = target: Muscarinic acetylcholine receptor M1 (Homo sapiens) (UniProt P11229); experiment: Cholinergic receptor muscarinic 1 (CHRM1) small molecule agonists, cell-based qHTS assay (AID 1963589); note: nearly all actives have a fitted effect of over 35% in size
How it was run: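 Fluorescent calcium dye reports M1 activation in stably transfected CHO cells. Compounds, 15 concentrations, added after 1 h dye loading at 37 C; kinetic reading at 1 sec intervals.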

[11] = cAMP Responsive Elements (CRE) small molecule agonists, cell-based qHTS assay (AID 1963590)
How it was run: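 Compound exposure lasted 3 h at 37 C/5% CO2 in CRE-bla HEK 293T cells grown in assay medium with 10% dialyzed FBS and 25 mM HEPES. Reporter signal came from LiveBLAzer B/G FRET substrate, 2 h, room temperature.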

[12] = cAMP Responsive Elements (CRE) small molecule antagonists, cell-based qHTS assay (AID 1963591; active = well fitted inhibition curve with a large enough effect in the signal ratio in the repeat runs, not every such curve was filed as active; the % refers to the signal ratio)
How it was run: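 Stimulation used NKH477 at a final 0.25 uM for 3 h in compound-treated CRE-bla HEK293T cells, seeded 18 h beforehand. Reporter activity was measured with LiveBLAzer B/G FRET substrate after 2 h at room temperature.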

[13] = target: D(2) dopamine receptor (Homo sapiens) (UniProt P14416); experiment: Dopamine D2 receptor (DRD2) small molecule agonists, cell-based qHTS assay (AID 1963594); note: nearly all actives have a fitted effect of over 35% in size
D(2) dopamine receptor (Homo sapiens), sequence (P14416 whole entry, looked up): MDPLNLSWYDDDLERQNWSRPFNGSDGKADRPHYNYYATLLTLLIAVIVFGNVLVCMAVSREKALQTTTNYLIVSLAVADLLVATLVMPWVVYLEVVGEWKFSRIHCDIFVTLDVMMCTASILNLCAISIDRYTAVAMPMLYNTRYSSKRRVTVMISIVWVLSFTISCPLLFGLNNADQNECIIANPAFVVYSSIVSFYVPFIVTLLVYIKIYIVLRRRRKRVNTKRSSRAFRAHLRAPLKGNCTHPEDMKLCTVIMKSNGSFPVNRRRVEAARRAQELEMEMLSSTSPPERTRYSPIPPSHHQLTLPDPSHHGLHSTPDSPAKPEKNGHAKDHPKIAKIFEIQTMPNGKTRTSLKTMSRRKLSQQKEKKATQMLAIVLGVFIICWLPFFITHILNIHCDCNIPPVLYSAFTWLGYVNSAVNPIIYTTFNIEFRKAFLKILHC
How it was run: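 HEK293 cells stably expressing DRD2 were cultured 24 h at 37 C, then given Ro20-1724 (0.1 mM final) and compounds for 10 min at room temperature. NKH477 (200nM) was then added for 30 min. cAMP was read by HTRF.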

[14] = target: D(2) dopamine receptor (Homo sapiens) (UniProt P14416); experiment: Dopamine D2 receptor (DRD2) small molecule antagonists, cell-based qHTS assay (AID 1963595; active = well fitted inhibition curve with a large enough effect in the signal ratio in the repeat runs, with a control signal flat; the % refers to the signal ratio)
How it was run: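 In this cell-based antagonist screen, compounds act for 10 min at room temperature before a 30 min challenge with 12 nM quinpirole and 200 nM NKH477. cAMP is quantified by HTRF competition in DRD2-HEK293 cells containing 0.1 mM Ro20-1724.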

[15] = p53 small molecule agonists, cell-based qHTS assay with rat liver microsomes (AID 1963578)
How it was run: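 Read-out is beta-lactamase reporter fluorescence (LiveBLAzer, 2 h, room temperature, dark) in p53RE-bla cells treated 16 h at 37 C with compound, rat liver microsomes and NADPH, both 0.5 mg/mL final.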

[16] = p53 small molecule agonists, cell-based qHTS assay with human liver microsomes: qHTS cell viability counter screen (AID 1963579); note: nearly all actives have a fitted effect of over 45% in size
How it was run: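 Cells carrying the p53 response-element beta-lactamase reporter are treated for 16 h at 37 C with test compounds in the presence of human liver microsomes and NADPH (both 0.5 mg/mL final); ATP-based CellTiter-Glo luminescence then reports viability.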

[17] = p53 small molecule agonists, cell-based qHTS assay: qHTS cell viability counter screen (AID 1963581); note: nearly all actives have a fitted effect of over 45% in size
How it was run: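 Luminescence from CellTiter-Glo, reflecting ATP content, serves as the cytotoxicity measure; it is taken after the 2 h reporter substrate step in HCT-116 p53RE-bla cells dosed for 16 h at 37 C.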

[18] = p53 small molecule agonists, cell-based qHTS assay (AID 1963582; active = well fitted activation curve with a large enough effect in the signal ratio in the repeat runs, not every such curve was filed as active; the % refers to the signal ratio)
How it was run: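 After plating, p53RE-bla cells sat 5 h in the incubator; compounds or DMSO vehicle were pinned in; a 16 h incubation at 37 C followed; FRET substrate was added and, 2 h later at RT, fluorescence was measured.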

[19] = target: Beta-2 adrenergic receptor (Homo sapiens) (UniProt P07550); experiment: Adrenergic beta2 receptor (ADRB2) small molecule antagonists, cell-based qHTS assay (AID 1963592); note: series mostly up to about 92 µM; nearly all actives have a fitted effect of over 50% in size
Beta-2 adrenergic receptor (Homo sapiens), sequence (P07550 whole entry, looked up): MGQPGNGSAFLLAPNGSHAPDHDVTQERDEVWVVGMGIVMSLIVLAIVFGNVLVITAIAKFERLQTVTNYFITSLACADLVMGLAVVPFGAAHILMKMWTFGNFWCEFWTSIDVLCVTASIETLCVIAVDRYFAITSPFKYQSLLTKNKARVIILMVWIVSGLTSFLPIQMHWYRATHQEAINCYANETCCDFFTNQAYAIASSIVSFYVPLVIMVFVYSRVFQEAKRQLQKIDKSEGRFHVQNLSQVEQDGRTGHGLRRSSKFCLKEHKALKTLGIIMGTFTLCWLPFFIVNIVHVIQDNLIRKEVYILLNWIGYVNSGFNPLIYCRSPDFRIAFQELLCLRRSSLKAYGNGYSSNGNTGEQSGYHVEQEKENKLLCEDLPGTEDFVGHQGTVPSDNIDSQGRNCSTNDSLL
How it was run: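 Assay format: CHO-ADRB2 cells, 18-20hr seeding at 37C/5% CO2, then compound plus 1nM isoproterenol agonist mix for 0.5hr RT. Homogeneous time-resolved fluorescence cAMP detection after 1hr, expressed as 665/615 nm ratio.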

[20] = target: 5-hydroxytryptamine receptor 2A (Homo sapiens) (UniProt P28223); experiment: 5-hydroxytryptamine receptor 2A (HTR2A) small molecule antagonists, cell-based qHTS assay (AID 1963586); note: nearly all actives have a fitted effect of over 45% in size
How it was run: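 CHO cells stably expressing human HTR2A were plated for 18 h at 37 C, then loaded with calcium dye for 1 h. Compounds were preincubated 5 min at room temperature before DOI (4 nM solution) was added. Kinetic fluorescence was read for 3 min.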

SMILES	Potency [1]	Potency [2]	Potency [3]	outcome [4]	outcome [5]	Potency [6]	Potency [7]	Potency [8]	Potency [9]	Potency [10]	Potency [11]	Potency [12]	Potency [13]	Potency [14]	Potency [15]	Potency [16]	Potency [17]	Potency [18]	Potency [19]	Potency [20]
CNCCC(Oc1ccccc1OC)c1ccccc1 (stereo not drawn)	inactive	inactive	inactive	inactive	inactive	inactive	inactive	inactive	16.3 µM (active)	inactive	inactive	inactive	inactive	inactive						
Brc1ccc(-c2ccccc2)cc1	inactive	inactive	inactive	inactive	inactive		inactive	inactive	inactive	inactive	inactive	inactive	inactive	inactive	inactive	inactive	inactive	inactive	inactive	
COc1ccc(N)c([N+](=O)[O-])c1	inactive	inactive	inactive	inactive	inactive		inactive	inactive	inactive	inactive	inactive	inactive	inactive	inactive	inactive	inactive	inactive	inactive	inactive	
CC(=O)O[C@H]1C[C@@H]2CC[C@@H]3[C@H](CC[C@@]4(C)[C@H]3C[C@H]([N+]3(C)CCCCC3)[C@@H]4OC(C)=O)[C@@]2(C)C[C@@H]1N1CCCCC1	inactive	inactive	inactive	inactive	inactive		inactive				inactive	inactive	inactive	inactive	inactive	inactive	inactive	inactive	inactive	
Cc1scc2c1N(C(=O)CN1CCN(C)CC1)c1ccccc1NC2=O	inactive	inactive	inactive	inactive	inactive		inactive	inactive		inactive	inactive	inactive	inactive	inactive	inactive	inactive	inactive	inactive	inactive	inactive
CCCCCC(C)N (stereo not drawn)	inactive	inactive	inactive	inactive	inactive		inactive	inactive	inactive	inactive	inactive	inactive	inactive	inactive	inactive	inactive	inactive		inactive	inactive
CC/C=C\CCOC(=O)c1ccccc1O	inactive	inactive	inactive	inactive	inactive	inactive		inactive	inactive	inactive	inactive	inactive	inactive	inactive			inactive	inactive	inactive	inactive
